# PubChem BioAssay AID1508602 (The Scripps Research Institute Molecular Screening Center, 2020)
# Out of some 650,000 compounds screened, about 6,800 (1%) were called active. Only a selection was taken, and actives are over-represented in it overall. Unmarked numbers belong to inactive results. No stated cut-off is given here; in the data, active means activation above about 4.9%; inactive means the rest.
# Target: G-protein coupled receptor 151 (Homo sapiens) (UniProt Q8TDV0)
# Experiment: activates the human receptor GPR151, primary screen, cell-based, PathHunter beta-arrestin, luminescence (AID 1508602);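 further: 0% = median of compound wells and 100% = cells with positive control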
# Settings: PathHunter beta-arrestin GPR151 cells, at 11.2 µM, stronger effect = higher value
# G-protein coupled receptor 151 (Homo sapiens), sequence (Q8TDV0 whole entry, looked up): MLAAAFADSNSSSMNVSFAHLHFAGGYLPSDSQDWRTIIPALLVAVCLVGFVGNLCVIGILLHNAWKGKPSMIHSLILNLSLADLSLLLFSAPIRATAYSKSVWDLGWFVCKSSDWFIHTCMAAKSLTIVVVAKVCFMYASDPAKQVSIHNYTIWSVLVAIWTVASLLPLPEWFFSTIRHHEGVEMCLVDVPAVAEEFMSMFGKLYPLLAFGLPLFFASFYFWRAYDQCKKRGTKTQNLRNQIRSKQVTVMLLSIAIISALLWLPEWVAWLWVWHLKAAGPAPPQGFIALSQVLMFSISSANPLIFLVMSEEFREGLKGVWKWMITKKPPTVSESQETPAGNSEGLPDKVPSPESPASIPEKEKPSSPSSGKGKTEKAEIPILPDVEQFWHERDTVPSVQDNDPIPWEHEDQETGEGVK
row,Compound,activation
1,COC(=O)C(C)CN1CCN(Cc2ccc3c(c2)OCO3)CC1 (stereo unspecified),-1.4%
2,COc1ccc(-c2cc(N)n(S(=O)(=O)c3ccccc3)n2)c(OC)c1,6.94% (active)
3,O=C(CNC(=O)c1ccc(NC2CC2)c([N+](=O)[O-])c1)Nc1ccc(F)c(F)c1F,0.807%
4,CCCCCn1c(=S)[nH]c2cc(C(=O)NCc3ccc4c(c3)OCO4)ccc2c1=O,-1.93%
5,CC1=C(C(=O)OCc2ccc3c(c2)OCO3)C(c2ccc(Cl)c(Cl)c2)NC(=O)N1 (stereo unspecified),-0.562%
6,O=C(Nc1ccc2cn[nH]c2c1)c1ccc(F)cc1F,-2.11%
7,O=C(Nc1ccc(Cl)cc1F)c1ccc(SCC(=O)N2CCCCC2)c([N+](=O)[O-])c1,2.3%
8,O=C1c2cccc([N+](=O)[O-])c2C(=O)N1c1ccc2ccccc2c1,0.404%
9,O=C1CCC(=O)NCC(=O)NCCOCCNC(=O)CN1,-0.231%
10,CCOc1ccc2cc(C#N)c(SCC(=O)Nc3ccccc3C(=O)OC)nc2c1,-0.792%
11,CCC(CC)C(=O)N1CCN(Cc2nc3sc(C)c(C)c3c(=O)[nH]2)CC1,5.71% (active)
12,CCCCN(C)CCCNC(=O)C1CCN(c2nc3ccc(OC)cc3s2)CC1,-1.77%
13,COc1ccc(N2CCN(c3nc(Nc4ccc(C)c(Cl)c4)nc(N4CCCC4)n3)CC2)cc1,-0.777%
14,CC(=O)Nc1ccc(S(=O)(=O)NC2(C(F)(F)F)C(=O)NC(C)=C2C#N)cc1 (stereo unspecified),0.355%
15,Cc1ccc(N2C(=O)CC(N3CCN(Cc4ccc(Cl)cc4)CC3)C2=O)cc1Cl (stereo unspecified),5.11% (active)
16,COc1cccc(-c2nc3cc(NC(=O)c4cncc(Br)c4)ccc3o2)c1,-0.0884%
17,N#Cc1ccccc1OCC(=O)OCC(=O)Nc1ncc(Cl)cc1Cl,0.379%
18,O=C(Nc1ccccc1C(F)(F)F)c1cc(S(=O)(=O)N2CCCCCC2)ccc1F,0.584%
19,O=C(NC1CC1)c1ccc(-c2nc(NCCN3CCOCC3)c3[nH]cnc3n2)cc1,2.27%
20,COc1ccc(NC(=O)Cn2c(=O)n(-c3ccc(F)cc3)c(=O)c3sccc32)cc1,-0.363%
21,COc1ccc(C2=NN(C(=O)c3ccccc3Cl)C(c3cccc(OC)c3OC)C2)cc1OC (stereo unspecified),-0.321%
22,O=C(CN(CC1CCCO1)C(=O)CNS(=O)(=O)c1ccccc1)NC1CCCCC1 (stereo unspecified),0.636%
23,O=[N+]([O-])c1ccc(-n2c(-c3ccccc3)nnc2-c2ccccc2)cc1,-0.192%

row,Compound,activation
1,CCCOC1(C(F)(F)F)NC(=O)N(c2ccc(C(C)C)cc2)C1=O (stereo unspecified),10.8% (active)
2,CC(C(=O)NCc1ccc(F)cc1)n1c2ccccc2c2cn[nH]c(=O)c21 (stereo unspecified),0.149%
3,COc1cc(CN2CCN(C3CCCC3)C(CCO)C2)cc(OC)c1OC (stereo unspecified),-0.445%
4,O=C(NCCN1CCOCC1)C(=O)NCC1OCCCN1S(=O)(=O)c1ccccc1 (stereo unspecified),-0.042%
5,C=CCN(CC=C)C(=O)CSc1nnc2c3ccccc3n(C)c2n1,0.64%
6,COc1ccc(OC)c(-c2cc(Cl)c3c(c2)CC(CNC(=O)CSC)O3)c1 (stereo unspecified),0.143%
7,Cn1c(=O)c2c(nc(SCC(=O)O)n2Cc2ccc(F)cc2)n(C)c1=O,8.98% (active)
8,Cc1cc2c(c(=O)o1)C(c1cccc(OCc3c(F)cccc3Cl)c1)C(C#N)=C(N)O2 (stereo unspecified),1.06%
9,CN(C)c1ccc(C=NCC(O)CN=Cc2ccc(N(C)C)cc2)cc1 (stereo unspecified),0.679%
10,Cc1ccc(C2=CC(c3ccccc3F)n3nnnc3N2)cc1 (stereo unspecified),0.122%
11,COc1ccc(CCNC(=O)Cn2cnc3sc4c(c3c2=O)CCC4)cc1OC,0.328%
12,C=CCn1c2ccccc2c2nnc(SC(CC)C(=O)Nc3nc(C)c(C(=O)OCC)s3)nc21 (stereo unspecified),-0.843%
13,CCOc1ccc(NC(=O)N2CCN(CC)CC2)cc1,5.53% (active)
14,O=C(Nc1ccc(Cl)c(-c2nc3ccccc3o2)c1)c1cc([N+](=O)[O-])ccc1Cl,0.267%
15,Cc1ccc(S(=O)(=O)N2CC3CC3C2C(=O)Nc2ccc(F)cc2)cc1 (stereo unspecified),0.0458%
16,CCOC(=O)N1CCN(Cc2nc3c(c(=O)n(C)c(=O)n3C)n2CC(C)C)CC1,-1.33%
17,CCOc1ccc(C(c2sc3nc(C)nn3c2O)N2CCCC2)cc1OC (stereo unspecified),0.827%
18,CCN(CC)C(=O)Cn1ncc2c3ccccc3n(Cc3ccccc3)c2c1=O,-0.284%
19,O=C(N/N=C\c1ccccc1)c1ccccn1,-3.62%
20,C=CCC(CC=C)(NC(=O)c1ccc([N+](=O)[O-])cc1)c1ccccc1,2.8%
21,NC(=O)c1c(NC(=O)c2ccccc2F)sc2c1CCCCCC2,1.12%
22,CCOc1cc(C#N)ccc1OCC(=O)NCc1ccc2c(c1)OCO2,-0.667%
23,N#CCCn1c2ccc(Cl)cc2c2cc(Cl)ccc21,2.4%

row,Compound,activation
1,COc1ccc(N/C=C(/C#N)c2nc(-c3ccc(F)cc3)cs2)c(OC)c1,1.79%
2,CCOc1ccc(NC(=O)N2CCC(N(C)CCC(C)C)CC2)cc1,-0.0877%
3,Cc1cccc(NC(=O)CSc2ncn[nH]2)c1,-0.535%
4,CC(=O)Nc1nc(C(=O)Nc2nc(-c3sc(C)nc3C)cs2)cs1,5.72% (active)
5,Cc1cccc(-n2nc3c(c2NC(=O)C2CCCC2)CS(=O)(=O)C3)c1C,-1.12%
6,Brc1cnc(NC2CCCCC2)nc1,7.99% (active)
7,CCOC(=O)c1cccc(NC(=O)/C=C/c2ccccc2)c1,5.45% (active)
8,CC1(C)Oc2ccc(C(=O)N3CCOCC3)cc2N(CC(=O)Nc2ccccc2)C1=O,-0.343%
9,COc1ccc(-c2nnc(SCC(=O)Nc3ccc(Br)cc3)nc2-c2ccc(OC)cc2)cc1,1.77%
10,O=C(c1ccc(Cl)cc1)N1CCCC1,-0.435%
11,COc1cccc(C(=O)Nc2ccc3oc(-c4ccccc4)nc3c2)c1,-0.935%
12,O=C1NC2(CCCC2)C(=O)N1Cc1nnc(-c2ccccc2Br)o1,0.439%
13,CCC(C)Nc1nc2c(c(=O)[nH]c(=O)n2C)n1CC(O)COC(C)C (stereo unspecified),5.88% (active)
14,CN1NC2(CCCCC2)N(c2ccccc2)C1=S,0.403%
15,Cc1ccc(OCCN2CCNCC2)cc1C,-1.28%
16,COCCNC(=O)c1cccc(-n2c(=S)[nH]c3cc(Cl)ccc3c2=O)c1,1.05%
17,COc1ccc(CNC2CCN(c3cccc(NC(=O)c4cccnc4)c3)CC2)cc1,-0.19%
18,c1ccc(Nc2nccc(Nc3ccc(N4CCOCC4)cc3)n2)cc1,2.16%
19,Cc1cc(C)cc(NC(=O)NC2CCN(CC(=O)Nc3cccc(Cl)c3C)CC2)c1,0.14%
20,CC1CCN(CC(=O)Nc2ccc(Cl)cc2)CC1,-1.21%
21,OCCC1CN(Cc2cccc(F)c2)CCN1C1CCCC1 (stereo unspecified),1%
22,CC(C)C(=O)NNS(=O)(=O)c1ccc([N+](=O)[O-])cc1,6.82% (active)
23,COc1ccc(C(=O)Nc2c(C)n(C)n(-c3ccccc3)c2=O)c(OC)c1OC,0.96%

row,Compound,activation
1,CCOC(=O)c1ccc(CNC(=O)c2cc(CCc3ccccc3)no2)o1,0.0388%
2,COCCOC(=O)C1=C(C)Nc2ccccc2S1,1.48%
3,CCC1C(=O)NCCN1Cc1ccc2c(c1)CN(Cc1c[nH]c3ccccc13)CCO2 (stereo unspecified),5.37% (active)
4,CC12CCC(C(=O)Nc3cc(Cl)ccc3Cl)(CC1=O)C2(C)C (stereo unspecified),-0.262%
5,C=CCNC(=O)/C(=C/c1ccc(Cl)cc1)NC(=O)c1ccccc1,3.04%
6,Cc1cccc(NC(=O)CSc2nc3[nH]ncc3c(=O)[nH]2)c1,5.01% (active)
7,COc1cc(NC(=O)NCCN2CCN(c3ccccc3)CC2)cc(OC)c1,0.531%
8,Fc1ccccc1OCCSc1nc2ccccc2o1,4.92% (active)
9,CCCCc1ccc(-c2nc(C=Nc3ccc(C(C)=O)cc3)c(O)o2)cc1,-0.204%
10,CCCCOc1ccc(OC(=O)c2ccc(-c3ccc(CC)cn3)cc2)cc1,0.589%
11,CCOc1cc2c(cc1OCC)C(c1ccc(OC)c(C)c1)NCC2 (stereo unspecified),0.975%
12,COc1cc(Nc2ccc(-n3cc(CC(=O)NCCCN4CCCC4=O)c4ccccc43)nn2)cc(OC)c1OC,-1.03%
13,Cc1nnc(SCC(=O)NCc2ccccc2)s1,6.39% (active)
14,Cc1ccccc1C(=O)NCc1nc(-c2ccc(Cl)cc2)no1,6.7% (active)
15,CCc1ccc(-c2ccc(C3CCC(CC)CC3)cc2)nc1 (stereo unspecified),10.7% (active)
16,C=CCN1C(=O)/C(=C\c2cc(Br)ccc2OCC)C(=O)NC1=S,0.0155%
17,COc1ccc(C(=O)CSc2nc3sc4c(c3c(=O)n2-c2ccc(Cl)cn2)CCCC4)c(F)c1,5.7% (active)
18,CCCC1=C(C(=O)OCC)C(c2cccc(F)c2)C(C#N)=C(N)O1 (stereo unspecified),0.841%
19,Cc1ccc(N=Cc2c(NCc3ccco3)nc3c(C)cccn3c2=O)cc1,-0.949%
20,COc1cc(OC)cc(-c2nc3ccccc3c(=O)n2NC(=O)Cc2cccs2)c1,1.45%
21,Cc1ccc(S(=O)(=O)N(C)C)cc1NC(=S)NCCc1ccc(O)c(O)c1,-0.323%
22,COCCn1cc(C(=O)N2CCCCCC2)c2c3ccccc3n(C)c2c1=O,0.412%
